Screening data deposited in PubChem BioAssay by several laboratories.
DUSP3 inh – inhibitors of human VHR1 phosphatase (DUSP3); inhibition, % at 13.3 µM; 290,000 compounds, 0.52% hits; recombinant VHR phosphatase, pNPP absorbance; P51452; in the data active = inhibition above about 50%
Target sequence (P51452 whole entry, looked up): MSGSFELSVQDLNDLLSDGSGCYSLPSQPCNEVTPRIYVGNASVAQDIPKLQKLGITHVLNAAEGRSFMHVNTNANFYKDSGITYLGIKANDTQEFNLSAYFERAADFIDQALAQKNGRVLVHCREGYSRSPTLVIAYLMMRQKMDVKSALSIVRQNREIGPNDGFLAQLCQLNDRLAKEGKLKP
MazEF act – activators of E. coli MazEF toxin-antitoxin RNase | P0AE70 | FAM/BHQ RNA-DNA oligo cleavage fluorescence, 5 h | activation, % at 20 µM | 350,000 compounds, 0.32% hits | AID 504720; in the data active = activation above about 50%
Target sequence (P0AE70 whole entry, looked up): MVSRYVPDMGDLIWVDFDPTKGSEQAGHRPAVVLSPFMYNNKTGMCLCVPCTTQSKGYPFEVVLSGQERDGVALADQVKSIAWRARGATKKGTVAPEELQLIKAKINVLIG
BoNT F protease – BoNT F light chain protease inhibition; Multiplex microsphere protease cleavage assay, flow cytometry; inhibition, % at 10 µM; 360,000 compounds, 0.22% hits; AID 588497; in the data active = inhibition above about 35%, passing the limit was not always enough; inconclusive = no clear call, values can overlap the other calls; also: plate controls were buffer without enzyme for full effect and enzyme alone for no effect
BoNT-A LC inh2 – blocks Botulinum neurotoxin A light chain protease; multiplex microsphere protease substrate cleavage, flow cytometry; inhibition, % at 10 µM; 360,000 compounds, 0.17% hits; AID 588499; also: plate controls were buffer without enzyme for full effect and enzyme alone for no effect
Bead autofluor – flagged as autofluorescent in microsphere protease counterscreen; compound autofluorescence counterscreen, microsphere flow cytometry; active compounds read high; fluorescence intensity (concentration not given with the values); 360,000 compounds, 3.1% hits; AID 624483; in the data active = fluorescence intensity above about 16000; inconclusive = no clear call, values can overlap the other calls
Anthrax LF prot – inhibitors of Bacillus anthracis lethal factor protease | inhibition, % at 10 µM | AID 588501 | multiplex microsphere protease cleavage assay, LF | 360,000 compounds, 0.12% hits | P15917; also: plate controls were buffer without enzyme for full effect and enzyme alone for no effect
An asterisk follows results filed as active; i = inactive; ? = inconclusive; / = not tested or not shown. Compounds with a hit are over-represented: about 4.1% of the library has one in this group of screens. Rule as the data show it, unless noted: active = inhibition above about 30%; inconclusive = no clear call, values can overlap the other calls; inactive = below that.

SMILES | DUSP3 inh | MazEF act | BoNT F protease | BoNT-A LC inh2 | Bead autofluor | Anthrax LF prot
O=C(COC(=O)c1ccc(S(=O)(=O)NCc2ccco2)cc1)Nc1ccccc1OC(F)F | 21 | 2 | -2 | 0 | 3950 | -3
OC(COCc1ccccc1)CN1CCN(c2ccccc2F)CC1 (stereo not drawn) | 12 | 0 | -1 | 1 | 22811* | -2
CCCCNS(=O)(=O)c1ccc(NS(=O)(=O)c2c(C)cc(C)cc2C)cc1 | 14 | -6 | -4 | ? | 16873* | 0
CC(=O)Oc1ccc(/C=c2\sc3ncnn3c2=O)cc1 | 8 | -17 | 2 | 0 | 22478* | -3
CC1(C)Cc2nc3n[nH]c(N)c3cc2CO1 | -13 | -12 | -4 | -3 | 24639* | -2
COc1ccc(N2CC(C(=O)Nc3cccc(OC(C)C)c3)CC2=O)cc1 (stereo not drawn) | 12 | 5 | 8 | 2 | 3523 | 5
CC(C)OC(=O)CSc1nnc(-c2cnccn2)n1-c1ccc(Cl)cc1 | -3 | 0 | -7 | ? | 21757* | -4
Nc1nc(-c2cccnc2)nn1C(=O)CCc1ccccc1 | / | 4 | -1 | 0 | 8911 | -5
O=c1[nH]n(-c2ccc(Cl)cc2)c(=O)c(Cl)c1Cl | 14 | 2 | -3 | ? | 21602* | 0
CCOC(=O)C1CCN(C(=S)Nc2cc(OC)c(OC)cc2C(=O)OC)CC1 | 25 | 5 | 1 | 0 | 20685* | 1
CCCCOc1ccc(-c2nc(=S)[nH][nH]2)cc1 | -17 | 5 | 0 | ? | 16673* | -1
CCOc1ccc(-c2nnc(SCC(=O)NC(C)(C)C)nc2-c2ccc(OCC)c(OC)c2)cc1OC | -33 | 10 | -24 | 8 | 3919 | -19
CCn1cc(C(=O)NCc2ccccn2)c(=O)c2cc(S(=O)(=O)N3CCCCC3)ccc21 | -2 | / | / | / | / | /
CSC1=N/C(=C\c2ccc(C)s2)C(=O)S1 | -7 | 532* | -2 | 0 | 2328 | 2
COc1ccc(C(=O)N(CN2CCCC2=O)c2ccccc2OC)cc1OC | -6 | 2 | -2 | -2 | 23117* | 0
Cc1ccc(OC(C)C(=O)O)cc1C (stereo not drawn) | -14 | 2 | 21 | 0 | 4507 | 5
CC1(C)C(c2cccs2)=[N+]([O-])C2(CCCCC/C2=N\O)N1O (stereo not drawn) | -26 | 11 | -4 | -2 | 24784* | -1
CCc1ccccc1NC1=NCC(=O)N1Cc1ccc(OC)cc1 | 20 | 2 | -17 | 0 | 3504 | 0
O=C(O)CCc1nn2c3ccccc3n(CCN3CCCCC3)c2nc1=O | -19 | 9 | -6 | -4 | 17537* | 0
Cc1ccc(C2C(C#N)=C(N)SC(N)=C2C#N)cc1 | 30 | -494 | 9 | 12 | 11739 | 7
Cc1[nH]c2ccccc2c1C(=O)CSC(=S)N1CCOCC1 | 20 | -2 | ? | -1 | 3593 | 10
C=COCCn1c(C)c(C(=O)OCC)c2cc(O)ccc21 | 15 | -6 | 0 | ? | 21557* | -2
Cc1oc(-c2ccc(Cl)cc2)nc1CS(=O)CC(=O)NCCCN1CC(C)CC(C)C1 (stereo not drawn) | 15 | 13 | -1 | 0 | 6078 | -4
O=C(CC[C@H]1O[C@@H](n2cnc3c(NC(=O)c4ccccc4)ncnc32)[C@H](O)[C@@H]1O)NCc1nc2ccccc2[nH]1 | / | / | -2 | 0 | 5294 | -5
COc1ccccc1-c1nnc(N)s1 | -10 | 6 | 2 | 1 | 3453 | -4
SMILES | DUSP3 inh | MazEF act | BoNT F protease | BoNT-A LC inh2 | Bead autofluor | Anthrax LF prot
CC1CCCCN1C(=O)c1cc(-c2ccc(Cl)c(Cl)c2)on1 (stereo not drawn) | 15 | -7 | -2 | ? | 22609* | -4
COc1ccc(-c2csc3ncnc(N4CCN(CCO)CC4)c23)cc1 | 57* | 5 | 10 | -5 | 3271 | -10
COc1ccc(CN2C(=O)C(O)(CC(=O)c3ccc4c(c3)OCO4)c3ccccc32)cc1OC (stereo not drawn) | 12 | 5 | 4 | 5 | 22009* | -4
CCN1CCN(Cc2cccnc2)CC1 | 6 | -5 | -17 | 0 | 3551 | -8
CCN1C(=O)c2c(C)nc3ccccc3c2C1=O | 16 | 6 | 0 | -1 | 20844* | -3
CCC(=O)Nc1ccc2c(c1)ncn2-c1ccccc1 | 17 | 5 | -10 | -8 | 21985* | 0
Cn1c(SCC(=O)c2ccccc2)nnc1-c1ccncc1 | -3 | 1 | -1 | -2 | 4660 | -2
CCOC(=O)N1CCN(C(=O)c2ccc(OC)c(OC)c2)CC1 | -10 | 7 | -8 | 1 | 4292 | -4
COc1ccc(-c2nnc(SC(C)C(=O)Nc3nccs3)n2Cc2ccccc2)cc1OC (stereo not drawn) | 6 | -2 | -6 | 0 | 20588* | -8
CN(CC(=O)Nc1ccc(F)c(F)c1F)C(=O)C1(c2ccccc2)CC1 | / | 12 | 0 | 0 | 3776 | 3
Cn1cccc1/C=C1\Cc2ccccc2C1=O | 33 | -12 | 2 | 1 | 4221 | 0
Cn1nc(C(F)(F)F)cc1-c1ccc(/C=C(\C#N)C(=O)c2ccccc2)s1 | 10 | 782* | 17 | 4 | 4129 | ?
O=C(c1cccc(F)c1)N1CCN(S(=O)(=O)c2ccc(C(F)(F)F)cc2)CC1 | -14 | 9 | 2 | ? | 22916* | 0
CC(C)Cc1nnc(NC(=O)c2cc(S(=O)(=O)N(C)C)ccc2N2CCCC2)s1 | 10 | 10 | -6 | -3 | 6620 | -4
CCOC(=O)Nc1ccc2c(c1)N(C(=O)CCN(CC)CC)c1ccccc1CC2 | 50* | 8 | -13 | 1 | 3940 | -8
CCOc1ccc(-c2cc(C(=O)Nc3ccc(F)cc3)[nH]n2)c(C)c1 | / | / | 0 | 0 | 3700 | 6
CCCCC(=O)N1CCCC(C(=O)OCC)C1 (stereo not drawn) | 38 | 2 | 0 | -1 | 22655* | -1
Cn1c(=O)c(C(=O)c2ccccc2)nc2ccccc21 | 52* | 0 | -6 | 1 | 2379 | 0
O=C(Nc1ccc(Cl)c(C(F)(F)F)c1)C1CCCN(S(=O)(=O)c2cnc[nH]2)C1 (stereo not drawn) | 21 | -1 | -4 | -1 | 20180* | -3
COc1ccc(OC)c(C(=O)CCCCC(=O)c2cc(OC)ccc2OC)c1 | / | -2 | -13 | 0 | 4217 | -11
COc1ccccc1C(=O)N(CN1CCCC1=O)c1cccc(Cl)c1 | 9 | 4 | 2 | 1 | 22324* | -2
COc1ccc(/C=C/c2c(-c3ccc(OC)cc3)sc3cc(OC)c(OC)cc23)cc1 | / | -6 | -4 | 0 | 3616 | -3
COC(=O)C1=CN(Cc2ccccc2)C=C(C(=O)OC)C1c1ccc(O)c(OC)c1 | 15 | 4 | -16 | -4 | 3422 | -7
